# Compound activity deposited in PubChem by several laboratories.
# sEH activator: increases human soluble epoxide hydrolase activity; P34913; hit rate 0.04% among 91,000; activation, % at 2 µM; purified human sEH enzymatic activity, activator screen; in the data active = activation above about 37%
# CYP2C9 act: activators of human CYP2C9; P11712; recombinant CYP2C9, luciferin-H conversion, luminescence; stronger effect = higher value; factor 1 = untreated enzyme, 0 = blocked; activation factor at 5 µM; hit rate 1.4% among 96,000;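 active = activation factor of 2 or more for CYP2C9 at a 5 µM dose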;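 note: 0 = sulfaphenazole-blocked wells and 1 = vehicle-only wells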
# sEH inh: blocks human soluble epoxide hydrolase activity. recombinant human sEH enzymatic activity assay. inhibition, % at 2 µM. hit rate 0.34% among 91,000. P34913; in the data active = inhibition above about 80%
# CYP2C19 act: cytochrome P450 2C19 (human) activation. recombinant CYP2C19, luciferin-H EGE luminescence; stronger effect = higher value; 0 = fully inhibited enzyme, 1 = untreated enzyme. AID 1025. 96,000 tested, under 10 active. activation factor at 5 µM. P33261;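 active = activation factor of at least 2 at 5 µM in the primary screen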;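 note: 0 = wells with 2.5 mM tranylcypromine and 1 = vehicle-only wells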
# CYP2C19 inh: human CYP2C19 inhibition; P33261; CYP2C19 Supersomes, luciferin-H EGE luminescence, 30 min; inhibition, % at 5 µM; hit rate 21% among 96,000; AID 778;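 active = CYP2C19 inhibition above a set limit at 5 µM in the primary screen, cut at about 50% in these data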;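 note: plate controls were negative control wells for no effect and 2.5 mM tranylcypromine positive control for full effect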
# CYP2C9 inh: human CYP2C9 inhibition | P11712 | CYP2C9 Supersomes, luciferin-H conversion, luminescence | inhibition, % at 5 µM | hit rate 20% among 96,000 | AID 777;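 active = blocking of liver enzyme CYP2C9 beyond about 50% at 5 µM, limit read from the data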
# Numbers without * were called inactive; nt = not tested or not shown. Rows were chosen to be rich in hits. Some 27% of all compounds tested hit in one or more screens of this group.
SMILES,sEH activator,CYP2C9 act,sEH inh,CYP2C19 act,CYP2C19 inh,CYP2C9 inh
CCc1nnc(NC(=O)C2CCCN2C(=O)Nc2ccccc2OC)s1 (stereo unspecified),-5,0.7,4,0.8,16,34
Cc1ccc(-n2c(-c3cc(C)n(C)n3)n[nH]c2=S)cc1,2,0.8,-3,0.9,13,16
CCc1cccc(CC)c1N(COC)C(=O)Cn1nnc2ccccc21,-8,0,8,0.2,82*,100*
Cc1ccccc1NC(=O)c1cccc(N2C(=O)C3C4CCC(C4)C3C2=O)c1 (stereo unspecified),8,0.4,-7,0.6,40,57*
CCOC(=O)N1CCC(N2CC34C=CC(O3)C(C(=O)Nc3ccc(OCC)cc3)C4C2=O)CC1 (stereo unspecified),-4,0.9,6,1.1,-8,15
O=C(OCC1COc2ccccc2O1)c1c(F)cccc1F (stereo unspecified),nt,0.2,nt,0,97*,84*
CCn1c(SCc2nc3ccccc3c(=O)[nH]2)nc2ccccc2c1=O,0,nt,-1,nt,nt,nt
Oc1ccc(-c2cccc(-c3ccc(O)cc3)n2)cc1,11,0.4,-10,0.7,27,61*
CSc1nncn1/N=C/c1cc(Cl)ccc1F,-4,0.8,5,0.9,11,18
COc1cccc(NC(=O)COC(=O)c2c(-c3ccccc3)noc2C)c1,nt,0.4,nt,0.4,60*,60*
CC(=O)Nc1cccc(NC(=O)C2CCCN2C(=O)Nc2cccc(C)c2)c1 (stereo unspecified),-8,1,6,1.1,-6,-4
CCN(CC)S(=O)(=O)c1cccc(C(=O)N2CCCCC2)c1,-2,1.1,4,1,-1,-14
Cc1nnc(N2CCN(C)CC2)c2nn(-c3ccc(Cl)cc3)c(C)c12,-14,nt,13,nt,nt,nt
CCCOc1c(Br)cc(/C=N/O)cc1OC,13,1.1,-11,0.8,23,-7
COc1ccc(CCNS(=O)(=O)c2cccs2)cc1,-2,0.1,2,0,99*,90*
CCCn1c(SCC(=O)Nc2nonc2C)nnc1-c1ccoc1C,-6,1,5,0.5,54*,-1
Cc1cc(CCN2CCC(=O)NC2=S)ccc1OC(C)C,-2,0.7,5,0.2,80*,25
Cc1cc(S(=O)(=O)N2CCN=C2c2ccccc2)ccc1F,-6,0.4,9,0.1,95*,65*
Cn1c(=O)c2c(=O)cc(NNC(=O)C(C)(C)C)[nH]c2n(C)c1=O,-11,0.6,11,1,1,37
CCN(CC)S(=O)(=O)c1cccc(-c2nnc(SCc3nc4ccccc4s3)o2)c1,10,0.9,-11,0.1,93*,10
COc1ccc(-c2nc(NC(=O)Cn3ccc(C(F)(F)F)n3)sc2C)cc1,-14,0.6,16,0.4,57*,40
CCCc1ccc2c(N)c(C#N)sc2n1,nt,0.7,nt,0.1,90*,27
CC(C)(Oc1ccc(Cl)cc1)C(=O)N/N=C/c1cn[nH]c1-c1ccccc1,3,0.3,-2,0.3,72*,72*
NC(=O)C1CCN(C(=O)CSc2nc3ccccc3s2)CC1,2,0.8,0,0.9,8,23
O=C(NCCC1=CCCCC1)NC12CC3CC(CC(C3)C1)C2,-97,nt,97*,nt,nt,nt
SMILES,sEH activator,CYP2C9 act,sEH inh,CYP2C19 act,CYP2C19 inh,CYP2C9 inh
O=C(CCc1ccccc1)NC(NC(=S)Nc1ccc(Br)cc1)C(Cl)(Cl)Cl (stereo unspecified),-22,0,20,0.7,30,97*
CCCc1nc(N)c(C#N)c(-c2cccnc2)c1CC,nt,0.8,nt,0.4,61*,24
CC(=O)Nc1cccc(OCC(=O)NC(C)C(C)C)c1 (stereo unspecified),6,1.4,-3,1.1,-10,-35
N#Cc1c(NC(=O)c2ccncc2)sc2c1CCC2,-1,0.5,3,0.3,73*,53*
Cc1cc(/C=N/n2cnnc2)c(C)n1-c1ccc(C(=O)O)cc1,1,0.9,-2,1,-2,7
FC(F)(F)c1cccc(Oc2cc(C(F)(F)F)nc(-c3ccccn3)n2)c1,2,0.8,1,1,3,17
CCc1cc2c(C)cc(=O)oc2cc1OC(=O)C1CCCN1C(=O)OC(C)(C)C (stereo unspecified),-64,0.6,64,0.7,30,39
O=C(OCC#CCSc1nnc(-c2ccncc2)o1)c1cccs1,0,0.2,-1,0.2,79*,78*
